Measured values from PubChem BioAssay (NCI).
Compounds without any hit were thinned out: in the full panel of roughly 83,000, 20% have a hit.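 The test compound was applied at a single concentration to cells in 96-well plates for 48 hours, and percent growth was recorded.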 Unmarked numbers belong to inactive results. The source made the active and inactive calls. How the source made its calls: active means growth percent below 10; inactive means the rest.

How the values were obtained:
Assay in all cases: NCI-60 one-dose screen, 48 h (100 = growth as untreated, 0 = no growth, -100 = all killed)
Conditions in all cases: 10 µM unless noted
[1] = tested on: NCI-H23 lung
[2] = tested on: NCI-H226 lung
[3] = tested on: NCI-H322M lung
[4] = tested on: HOP-62 NSCLC
[5] = tested on: NCI-H460 lung
[6] = tested on: HOP-92 NSCLC
[7] = tested on: NCI-H522 lung
[8] = tested on: A549/ATCC NSCLC
[9] = tested on: 786-0 renal
[10] = tested on: COLO 205 colon
[11] = tested on: DU-145 prostate
[12] = tested on: K-562 leukemia
[13] = tested on: MALME-3M melanoma
[14] = tested on: MDA-MB-231 breast
[15] = tested on: RXF 393 renal
[16] = tested on: SF-268 CNS
[17] = tested on: SF-295 CNS
[18] = tested on: SF-539 CNS
[19] = tested on: UACC-257 melanoma
[20] = tested on: M14 melanoma

| SMILES | growth [1] | growth [2] | growth [3] | growth [4] | growth [5] | growth [6] | growth [7] | growth [8] | growth [9] | growth [10] | growth [11] | growth [12] | growth [13] | growth [14] | growth [15] | growth [16] | growth [17] | growth [18] | growth [19] | growth [20] |
| --- | --- | --- | --- | --- | --- | --- | --- | --- | --- | --- | --- | --- | --- | --- | --- | --- | --- | --- | --- | --- |
| O=C1NC(=O)C(CC(=O)n2c(-c3ccccc3)nc3ccccc32)C(=O)N1 | 97.4% | 97.7% | 100% | 94.4% | 102% | 97.5% | 93% | 101% | 99.7% | 118% | 108% | 106% | 116% | 98.9% | 101% | 99% | 97.3% | 95.1% | 112% | 108% |
| COc1ccc(-c2nn(-c3ccccc3)cc2/C=C2\SC(=O)NC2=O)cc1 | 94.8% | 98.9% | 117% | 101% | 97.5% | 96.6% | 81.6% | 105% | 81.1% | 123% | 109% | 86.7% | 112% | 84.4% | 114% | 96.9% | 92% | 96.8% | 110% | 102% |
| COCCCN=C(N)c1ccc(NC(=O)c2ccc(C(=O)Nc3ccc(C(N)=NCCCOC)cc3)cc2)cc1 | 82.1% | 90.7% | 90.5% | 81.6% | 102% | 134% | 97.5% | 106% | 87.7% | 105% | 148% | 66.8% | 75.5% | 112% | 142% | 103% | 93.7% | 98.5% | 121% | 80.3% |
| O=C(O)c1ccc2c(c1Sc1ccccc1)C(=O)c1ccccc1C2=O | 91.1% | 92.6% | 82.2% | 91.8% | 100% | 76.7% | 120% | 96.8% | 106% | 112% | 107% | 112% | 83.4% | 90.1% | 98.6% | 101% | 91.3% | 84.5% | 96.3% | 107% |
| COc1ccc(-c2cc(C(=O)N=Nc3c(O)[nH]c4ccccc34)no2)cc1 | 101% | 94% | 103% | 91.6% | 102% | 100% | 82.4% | 107% | 104% | 111% | 104% | 90.7% | 102% | 96.9% | 102% | 99.4% | 102% | 100% | 114% | 101% |
| CC[C@H](Nc1ncnc(N)c1C(N)=O)c1nc2cccc(NCc3ccc(C(=O)NO)cc3)c2c(=O)n1-c1ccccc1 | 91.7% | 102% | 86.9% | 78% | 79.5% | 21.5% | 35.9% | 98.2% | 90.3% | 78.3% | 97.6% | 55.6% | 67.2% | 83.8% | 55.2% | 90.1% | 93.2% | 75.1% | 63.4% | 95.9% |
| CCOC(=O)c1cnc2ccc(OC)cc2c1Nc1cccc(S(=O)(=O)NC)c1 | 91.8% | 108% | 99.8% | 99.6% | 114% | 112% | 99.8% | 103% | 77.1% | 134% | 102% | 92.8% | 105% | 100% | -4.54% (active) | 86.2% | 54.7% | 50.1% | 112% | 115% |
| Brc1cccc(-c2cc(-c3ccc4c(c3)OCCO4)[nH]n2)c1 | 42.5% [25 µM] | 25.2% [25 µM] | 46.2% [25 µM] | 20.4% [25 µM] | 10.3% [25 µM] | 62.8% [25 µM] | -5.75% [25 µM] (active) | 25.7% [25 µM] | 40.8% [25 µM] | -24.5% [25 µM] (active) | 21% [25 µM] | 14.7% [25 µM] | 49.1% [25 µM] | 33.4% [25 µM] | -18.6% [25 µM] (active) | 50.5% [25 µM] | 0.112% [25 µM] (active) | -14.1% [25 µM] (active) | 62.4% [25 µM] | 20.9% [25 µM] |
